In assay [1] the test system is Zika virus NS2B-NS3 protease (linked construct). In words: Primary screen NINDS Rhodamine qHTS for Zika virus inhibitors (AID 1347160). Note: nearly all actives have a fitted effect of over 55% in size. Conditions: outcome: dose series up to 57.1 µM unless noted. In short, it runs like this: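 Purified NS2B-NS3 protease with the NS2B hydrophilic domain joined by a flexible linker (25 nM) in 10 mM Tris-HCl pH 8.0, 0.01% Tween 20, preincubated 15 min at RT with compound; Rhodamine110 peptide substrate 1.5 µM; fluorescence change over 15 min; 4-parameter Hill fit.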

The nature of assay [2]: qHTS to identify inhibitors of the type 1 interferon - major histocompatibility complex class I in skeletal muscle: primary screen against the NCATS Pharmaceutical Collection (AID 1347407).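 Note: luminescence of HiBiT knocked into endogenous HLA-B as interferon-induced MHC class I level.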 Put shortly: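 Compounds […] were added to CRISPR-engineered HLA-B-HiBiT C25cl48 human myoblasts with 4.0 ng/ml IFN-beta. After 24 hrs at 37 C, cells were lysed and HiBiT luminescence measured.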
(In qHTS, concentration-response curves come from the screen itself.)

Assay [3] deals with Protein phosphatase 1D (Homo sapiens) (UniProt O15297). In words: RapidFire Mass Spectrometry qHTS Assay for Modulators of WT P53-Induced Phosphatase 1 (WIP1) (AID 1347424).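 Note: amount of dephosphorylated VEPPL-S-QETFS peptide product formed by WIP1; series mostly up to about 63 µM.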 In short, it runs like this:
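10 nM WIP1 preincubated with compounds 1 hr at room temperature in pH 7.5 Tris buffer with 30 mM MgCl2, 1 mM TCEP; 2 uM VEPPL-pS-QETFS phosphopeptide for 5 min, formic acid quench; dephosphorylated product quantified by RapidFire MS against labelled standard.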

Assay [4] in a line: Primary qHTS for inhibitors of La Crosse Virus (LACV) - induced cell death in SH-SY5Y cells (AID 1508616).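 Note: top concentration of the series differs between compounds; higher means more rescue of cells from virus-induced death.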 In short, it runs like this: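 Readout was luminescence from ATPLite 1step added after a 6-day LACV infection (0.01 MOI) of SH-SY5Y cells that had received pin-transferred compound 24 hr after seeding.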
For assay [5], the target named is Calcium and integrin-binding protein 1 (Homo sapiens) (UniProt Q99828). The assay can be described thus: Primary qHTS for Identification of Calcium Integrin Binding Protein 1 (CIB1) Competitor (AID 1508620). Note: top concentration of the series differs between compounds. In short, it runs like this: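 Fluorescence polarization competition: GST-tagged CIB1 (1 uM final) preincubated with compound 15 min at room temperature, then FITC-labelled alphaIIb peptide (100 nM final) added. After 15 min at room temperature, polarization read at Ex 480/Em 540.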
Chain of Calcium and integrin-binding protein 1 (Homo sapiens) (Q99828 whole entry, looked up): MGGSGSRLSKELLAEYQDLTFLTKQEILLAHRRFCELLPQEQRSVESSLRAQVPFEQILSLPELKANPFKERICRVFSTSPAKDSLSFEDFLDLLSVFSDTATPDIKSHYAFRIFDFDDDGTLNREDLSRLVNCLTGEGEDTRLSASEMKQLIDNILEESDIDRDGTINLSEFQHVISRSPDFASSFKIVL

Assay [6] is described as follows: Confirmatory screen NINDS Rhodamine qHTS for Zika virus inhibitors (AID 1347161). Note: series mostly up to about 110 µM; nearly all actives have a fitted effect of over 60% in size. Put shortly:
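Enzyme (25 nM, linked NS2B-NS3) was preincubated 15 min with compound in 10 mM Tris-HCl pH 8.0, 0.01% Tween 20. Rhodamine110 substrate (1.5 microM) was then added and fluorescence read at start and after 15 min.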

A short description of assay [7]: Tertiary RLuc qRT-PCR qHTS assay for Zika virus inhibitors (AID 1347169). Note: nearly all actives have a fitted effect of over 55% in size. Note: potency is the fitted concentration of half-maximal effect. Put shortly:
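Orthogonal cell-based readout: luminescence measured 1-1.5 hrs after adding live-cell Renilla substrate to Vero cells that had been infected with ZIKV-RLuc (MOI 1-2) post-compound, incubated 48-72 hrs at 37 degrees C.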
In general terms: In qPCR the cycle at which signal appears reflects the starting amount.

The target in assay [8] is Protein phosphatase 1D (Homo sapiens) (UniProt O15297). In words: Rhodamine-PBP qHTS Assay for Modulators of WT P53-Induced Phosphatase 1 (WIP1) (AID 1347425). In short, it runs like this:
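WIP1 (5 nM final) was preincubated with compound for 1 hour at room temperature. It then dephosphorylated 10 uM VEPPL-pS-QETFS peptide in Tris-HCl pH 7.5 with 30 mM MgCl2. Released Pi was detected by 10 uM Rh-PBP fluorescence (ex 525/em 598 nm) read at 1-min intervals for 11 min, as delta f1 - f0.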

Assay [9] in a line: Vero cells viability qHTS for Zika virus inhibitors (AID 1347167). In short, it runs like this: (§1)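 Cells seeded at 2.5 x 10^5 cells/mL in DMEM with 4% FBS and attached overnight at 37 degrees C, then exposed to compound for 24 to 48 hours. Viability read as ATP content by CellTiter Glo luminescence.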
Assay [10] can be described thus: HepG2 cells viability qHTS for Zika virus inhibitors (AID 1347168). Put shortly:
as §1

For assay [11], the target named is Lysine-specific demethylase 5B (Homo sapiens) (UniProt Q9UGL1). The assay can be described thus: Optimization screen for KDM5B Histone Demethylases FDH coupled qHTS against the LOPAC library (AID 1347166). Put shortly:
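KDM5BDeltaAP (200nM final) preincubated 10 min with compound, then 12.5uM H3K4Me3, 25uM a-ketoglutarate, ascorbate, Fe(II), NAD+ and FDH added; 50mM HEPES pH 7.5, 0.01% Tween-20. NADH fluorescence (340/450 nm) change over 30 min, room temperature.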

A short description of assay [12]: qHTS for inhibitors of adenylyl cyclases using a fission yeast platform: a pilot screen against the NCATS LOPAC library (AID 1347410). In short, it runs like this: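 GFP from fbp1-GFP reporter, read by Acumen laser cytometry, indicates AC inhibition in fission yeast expressing AC9, GNAS and PDE4D2. Cells grown 18 h in the dark at 30C with compounds, final up to 57 uM.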

Assay [13] deals with Single-stranded DNA cytosine deaminase (Homo sapiens) (UniProt Q9GZX7). In words: Validation qHTS assay for inhibitors of Activation Induced Cytidine Deaminase (AID): AID signal (AID 1347429). Put shortly: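 In this coupled qHTS, AID deaminates a FRET-labelled ssDNA substrate in the presence of UDG over 4 hr at room temperature. Compounds span up to 114 uM final.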
Chain of Single-stranded DNA cytosine deaminase (Homo sapiens) (Q9GZX7 whole entry, looked up): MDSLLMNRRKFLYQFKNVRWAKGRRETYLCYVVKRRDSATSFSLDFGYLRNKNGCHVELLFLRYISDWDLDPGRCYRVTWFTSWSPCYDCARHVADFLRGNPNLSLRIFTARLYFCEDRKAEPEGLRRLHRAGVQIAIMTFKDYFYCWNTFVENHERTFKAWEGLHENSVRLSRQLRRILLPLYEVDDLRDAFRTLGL
In assay [14] the target is Calcium and integrin-binding protein 1 (Homo sapiens) (UniProt Q99828). The assay can be described thus: Validation qHTS for Identification of Calcium Integrin Binding protein 1 (CIB1) Competitor (AID 1508618). Put shortly: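 Fluorescence polarization with 1 uM CIB1-GST and 100 nM FITC-alphaIIb peptide in HEPES pH 7.4, NaCl, 5 mM CaCl2, Tween20. Compounds at up to 114 uM final, preincubated with protein 15 min; read after 15 min more at RT.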

Assay [15] in a line: qHTS to identify inhibitors of the type 1 interferon - major histocompatibility complex class I in skeletal muscle: primary screen against the NCATS Mechanism Interrogation Plate v5.0 (MIPE) Libary (AID 1347411). Note: nearly all actives have a fitted effect of over 65% in size. In short, it runs like this: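 Cells were genome-edited human myoblasts carrying a HiBit tag on endogenous HLA-B. They were treated with IFN-beta (4.0 ng/ml) and titrated compounds (top 46 uM) for 24 hrs before lytic HiBiT detection.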

Unmarked numbers belong to inactive results. Inconclusive results are not listed. The source made the active and inactive calls. Calls come from the whole dose curve; as a rule, active = well fitted curve in the direction sought with a large enough effect; inconclusive = small, poorly fitted or top-dose-only effect, or another doubt; inactive = no such curve, though single readings can be large; an effect the other way counts as inactive or inconclusive.

Chain of Protein phosphatase 1D (Homo sapiens) (O15297 whole entry, looked up): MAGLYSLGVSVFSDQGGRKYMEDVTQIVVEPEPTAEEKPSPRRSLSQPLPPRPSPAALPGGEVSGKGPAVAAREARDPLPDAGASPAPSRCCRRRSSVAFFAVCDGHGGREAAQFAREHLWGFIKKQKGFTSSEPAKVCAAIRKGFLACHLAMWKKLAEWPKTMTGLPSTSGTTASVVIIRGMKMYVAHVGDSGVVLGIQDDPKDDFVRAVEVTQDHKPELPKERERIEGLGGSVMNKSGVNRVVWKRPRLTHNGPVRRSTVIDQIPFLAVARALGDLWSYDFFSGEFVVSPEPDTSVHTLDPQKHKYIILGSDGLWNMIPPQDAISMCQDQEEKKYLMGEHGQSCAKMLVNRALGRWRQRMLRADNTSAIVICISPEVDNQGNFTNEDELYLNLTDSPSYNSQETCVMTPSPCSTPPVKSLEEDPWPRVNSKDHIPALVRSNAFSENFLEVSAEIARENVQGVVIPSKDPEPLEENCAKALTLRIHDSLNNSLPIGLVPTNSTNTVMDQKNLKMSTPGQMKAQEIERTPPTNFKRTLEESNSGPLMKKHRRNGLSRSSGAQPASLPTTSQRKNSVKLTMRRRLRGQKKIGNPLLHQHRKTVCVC
Chain of Lysine-specific demethylase 5B (Homo sapiens) (Q9UGL1 whole entry, looked up): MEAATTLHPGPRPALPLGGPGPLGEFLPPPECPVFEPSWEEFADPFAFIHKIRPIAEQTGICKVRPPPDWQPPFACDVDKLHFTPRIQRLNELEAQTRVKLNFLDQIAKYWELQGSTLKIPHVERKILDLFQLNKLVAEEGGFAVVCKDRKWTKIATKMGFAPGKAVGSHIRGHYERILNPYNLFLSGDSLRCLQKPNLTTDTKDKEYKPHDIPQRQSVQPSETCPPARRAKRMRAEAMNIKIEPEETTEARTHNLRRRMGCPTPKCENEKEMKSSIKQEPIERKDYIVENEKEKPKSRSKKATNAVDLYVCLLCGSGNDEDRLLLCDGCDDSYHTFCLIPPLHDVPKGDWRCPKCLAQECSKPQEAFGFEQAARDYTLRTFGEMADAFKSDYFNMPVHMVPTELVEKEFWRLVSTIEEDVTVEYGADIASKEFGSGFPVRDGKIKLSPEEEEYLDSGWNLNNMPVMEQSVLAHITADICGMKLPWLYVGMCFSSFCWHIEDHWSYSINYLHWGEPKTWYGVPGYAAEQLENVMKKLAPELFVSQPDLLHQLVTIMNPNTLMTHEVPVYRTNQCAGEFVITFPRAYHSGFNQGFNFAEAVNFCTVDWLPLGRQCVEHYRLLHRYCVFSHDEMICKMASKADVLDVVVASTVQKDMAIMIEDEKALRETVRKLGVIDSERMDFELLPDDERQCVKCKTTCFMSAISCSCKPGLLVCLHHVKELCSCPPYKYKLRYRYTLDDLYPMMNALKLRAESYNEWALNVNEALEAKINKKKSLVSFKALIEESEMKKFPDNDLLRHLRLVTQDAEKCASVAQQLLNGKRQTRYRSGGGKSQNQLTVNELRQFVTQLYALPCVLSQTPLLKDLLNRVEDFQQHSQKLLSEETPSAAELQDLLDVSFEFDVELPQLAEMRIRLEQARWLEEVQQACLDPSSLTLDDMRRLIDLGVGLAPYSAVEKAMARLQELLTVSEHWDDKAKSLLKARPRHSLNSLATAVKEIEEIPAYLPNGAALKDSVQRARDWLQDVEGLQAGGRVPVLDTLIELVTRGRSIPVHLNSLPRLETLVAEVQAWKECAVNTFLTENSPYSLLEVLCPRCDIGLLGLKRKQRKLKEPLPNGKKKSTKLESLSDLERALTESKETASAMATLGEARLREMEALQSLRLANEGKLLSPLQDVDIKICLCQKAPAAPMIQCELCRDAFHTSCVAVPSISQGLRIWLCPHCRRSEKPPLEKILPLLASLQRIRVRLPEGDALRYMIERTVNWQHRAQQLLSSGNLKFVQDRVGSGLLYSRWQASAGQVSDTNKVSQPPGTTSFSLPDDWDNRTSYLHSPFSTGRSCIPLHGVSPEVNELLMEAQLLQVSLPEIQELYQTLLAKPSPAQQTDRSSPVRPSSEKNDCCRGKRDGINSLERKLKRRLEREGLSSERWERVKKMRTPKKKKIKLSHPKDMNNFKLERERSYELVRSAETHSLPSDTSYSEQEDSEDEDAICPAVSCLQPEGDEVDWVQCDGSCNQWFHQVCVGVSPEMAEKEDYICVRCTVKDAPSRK

`C[C@H](CN1CCCC1)C(=O)c1ccc(C(F)(F)F)cc1`: the compound was called inactive in [1] and in assay [4]. The Potency result in [2], in assay [3] and in assay [5] was “inactive” each time.
`O=C(COCCOCCOCC(=O)Nc1c(I)cc(I)c(C(=O)O)c1I)Nc1c(I)cc(I)c(C(=O)O)c1I`: the Potency entry in assay [6], in assay [7], in assay [2] and in assay [3] was “inactive” each time. Also, the outcome in assay [8] and in assay [4] was inactive.
Regarding `COc1c(C)c2c(c(O)c1C/C=C(\C)CCC(=O)OCCN1CCOCC1)C(=O)OC2`, the compound was classed as inactive in assay [9]. For the same compound, in assay [7], the Potency is 739 nM (active). Moreover, the Potency entry in assay [2], in assay [3] and in assay [5] was “inactive” throughout.
Turning to `Cc1nc(C2CCCCC2)c(-c2ccc(S(N)(=O)=O)c(F)c2)o1`, the compound was called inactive in assay [9], in assay [10], in [8] and in assay [4]. The Potency result in assay [3] and in assay [5] was “inactive” in each case.
Turning to `CO/N=C(/C(=O)N[C@@H]1C(=O)N2C(C(=O)O)=C(Cn3nnc(C)n3)CS[C@H]12)c1csc(N)n1`, the compound was classed as inactive in [1] and in [4]. Moreover, the Potency result in assay [2] and in assay [3] was “inactive” each time.
Turning to `O=C1NC2CCCCN2C12CCN(CCCN1c3ccccc3CCc3ccc(Cl)cc31)CC2` (stereo not given), the result in assay [1] and in assay [8] was inactive. Further, the Potency entry in [3] and in assay [5] was “inactive” in each case.
Consider `CCN(CC)CCNC(=O)c1ccc(NS(C)(=O)=O)cc1`, for which the call in assay [11], in assay [12], in [13], in assay [4] and in assay [14] was inactive.
`CCN(CC)CCOc1ccc(/C(=C(\Cl)c2ccccc2)c2ccccc2)cc1`: the result in [1], in assay [8] and in assay [4] was inactive. For the same compound, the Potency result in [3] and in [5] was “inactive” each time.
Regarding `O=C(c1ccco1)N1CCNCC1`, the Potency entry in assay [2], in assay [3] and in [5] was “inactive” each time. Also, the outcome in [8] and in assay [4] was inactive.
As to `CC1(C)O[C@@H]2C[C@H]3[C@@H]4CCC5=CC(=O)C=C[C@]5(C)[C@@]4(F)[C@@H](O)C[C@]3(C)[C@]2(C(=O)CO)O1`, the Potency result in assay [2], in assay [15], in [3] and in assay [5] was “inactive” each time. For the same compound, the result in [8] and in assay [4] was inactive.
For the compound `CO/N=C(/C(=O)N[C@@H]1C(=O)N2C(C(=O)[O-])=C(C[n+]3ccn4ncccc43)CS[C@H]12)c1nsc(N)n1`, the Potency entry in assay [2] and in assay [3] was “inactive” in each case. Besides, the compound was classed as inactive in assay [8].
In the case of `CC(C)OP(=O)(CP(=O)(OC(C)C)OC(C)C)OC(C)C`, the Potency entry in [2], in assay [3] and in assay [5] was “inactive” throughout. Moreover, the compound was classed as inactive in assay [8] and in assay [4].
Take `CN1CC(=O)N2[C@H](c3ccc4c(c3)OCO4)c3[nH]c4ccccc4c3C[C@@H]2C1=O`: the Potency entry in assay [2], in assay [15], in assay [3] and in [5] was “inactive” in each case. Also, the result in assay [8] and in assay [4] was inactive.
`CCCCCCOC(=O)NC(=N)c1ccc(NCc2nc3cc(C(=O)N(CCC(=O)OCC)c4ccccn4)ccc3n2C)cc1`: the Potency result in assay [2], in assay [15], in assay [3] and in [5] was “inactive” throughout. Moreover, in assay [4], the call was inactive.

Values taken from PubChem BioAssay (NCATS).
